Bioassay records (PubChem)
Shiga inhibitor = inhibitors of Shiga toxin in Vero cells | AID 2315 | inhibition, % at 38.7 µM | Vero cells, Shiga toxin protein synthesis inhibition reporter | 9.2% of 290,000 active; in the data active means inhibition mostly above about 28%, no sharp cut-off; inactive means mostly below about 43%
Cycloheximide cs = counter-screen for Shiga toxin inhibitors: cycloheximide protein synthesis inhibition; cell reporter, cycloheximide protein synthesis inhibition counterscreen; max response, %; 12% of 300,000 active; in the data active means max response mostly above about 13%, no sharp cut-off; inactive means mostly below about 14%; further: read at 38.3 µM for the half of the compounds with a filed dose
NS1 function inh = inhibitors of influenza NS1 protein function; Potency, µM (titrated, usually from 46.1 µM); 0.4% of 270,000 active; AID 2326; calls by dose curve; further: actives are rising curves; nearly all actives have a fitted effect of over 50% in size
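S. cerevisiae expressing influenza A NS1, grown in glucose, washed, then diluted 1:100 into pH 6.0 -URA galactose medium with 23 nl compound. Growth recovery read as OD600; NS1-free strain serves as control.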
Pf growth 96h = inhibits malaria parasite growth, 96 h | 6.9% of 320,000 active | AID 504834 | P. falciparum luciferase reporter growth, 96 h | Potency, µM (highest dose often 28.7 µM), hits mostly inhibitors
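P. falciparum expressing integrated firefly luciferase, in erythrocytes at 2% hematocrit, 0.05% parasitemia, incubated with compounds 96 h at 37 C, 5% CO2. Growth inhibition read as loss of luminescence; two-generation exposure targets delayed-death apicoplast inhibitors.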
Sm TGR block = blocks Schistosoma mansoni thioredoxin glutathione reductase. 3% of 360,000 active. AID 485364. Q962Y6. Potency, µM (top dose mostly 114 µM), most hits filed as inhibitors. purified TGR, DTNB reduction, TNB absorbance 405 nm; further: nearly all actives have a fitted effect of over 60% in size
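First, TGR (20 nM dispensed) and NADPH were mixed with compound. Second, a 15 min room-temperature incubation followed. Third, further NADPH and then DTNB were added to start the reaction. Finally, TNB absorbance was monitored kinetically.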
Pf growth 48h = inhibits P. falciparum growth in the first generation, 48 h | P. falciparum luciferase growth in erythrocytes, 48 h | Potency, µM (titrated, usually from 28.7 µM), actives largely listed as inhibitors | 5.9% of 310,000 active | AID 504832
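In quantitative HTS format, infected erythrocytes bearing luciferase-reporter parasites were treated for a single generation at 37 C. Luminescence after adding detection reagent served as the growth measure.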
A number is an active result; - = inactive; ? = inconclusive; . = no result shown; ! = not active in a repeat. Sampled rows, rich in hits. Any-hit rate of the full collection: about 21%. Unless noted, the call rests on the fitted dose curve; in most records, active means well fitted curve in the direction sought with a large enough effect; inconclusive means small, poorly fitted or top-dose-only effect, or another doubt; inactive means no such curve, though single readings can be large; an effect the other way counts as inactive or inconclusive.

SMILES	Shiga inhibitor	Cycloheximide cs	NS1 function inh	Pf growth 96h	Sm TGR block	Pf growth 48h
OC(c1cccs1)(c1cccs1)C1C[N+]2(CF)CCC1CC2 (centres undefined)	-	-	-	2.3µM	-	10µM
N#CCOC(=O)/C=C/c1ccc2c(c1)OCO2	-	22	-	-	-	-
O=C1CCCC(=O)N1c1ccc(N2CCOCC2)c([N+](=O)[O-])c1	-	-	.	-	-	-
CCC(=NCc1ccco1)c1c(O)n(-c2ccc(Cl)cc2)c(=O)[nH]c1=O	-	-	-	-	40µM	-
CCc1ccc(C2C(C#N)=C(N)C(C#N)(C#N)C3=CCC(C(C)(C)C)CC32)cc1 (centres undefined)	-	-	-	13.1µM	?	13.1µM
CCOc1ccc(Cn2c(-c3ccc(OCC)c(OC)c3)nc3ccccc32)cc1OC	.	.	.	.	-	.
O=C(O)CC1(CC(=O)NCc2csc(-c3cccs3)n2)CCCCC1	-	-	-	-	-	-
Cn1c(/C=N/NC(=O)c2ccccc2)nc2ccccc21	75	31	-	?	-	?
CCC1(C2=NCCN2)Cc2ccccc2O1 (centres undefined)	.	.	-	7.6µM!	-	-
CC(C)(C)N(Cc1ccccc1)C(=O)COc1cccnc1[N+](=O)[O-]	-	-	-	-	-	.
Nc1ccc(C(=O)OCC(=O)Nc2cc([N+](=O)[O-])ccc2F)cc1	-	12	-	-	-	-
CNC(=O)COc1coc(CN2CCN(c3ccccc3)CC2)cc1=O	-	-	-	-	-	-
CCOC(=O)c1c(S(=O)(=O)NCC(=O)Nc2ccc(C(C)=O)cc2)c(C)n(C)c1C	.	.	.	.	-	.
CCOc1ccc(/C=C/C(O)=C2/C(=O)N(C)C3(C)CC2c2ccccc2O3)cc1OC (centres undefined)	-	-	.	-	-	6.6µM
O=C(Nc1nccs1)c1cc(-c2ccncc2)nc2ccccc12	-	-	.	?	-	?
Cc1ccccc1NS(=O)(=O)c1nnc(NC(=O)C(C)C)s1	-	-	-	?	-	-
CC(C)c1ccc(NC(=S)Nc2cccc3ccccc23)cc1	98	55	-	-	-	?
CCOC(=O)N1CCN(CC(O)COc2ccccc2[N+](=O)[O-])CC1 (centres undefined)	-	11.4	-	?	-	-
CC(=O)c1cc(Cl)ccc1OCC(=O)Nc1cccc(S(=O)(=O)N2CCCC2)c1	.	.	.	3.7µM	-	?
Cc1cc2c(nn1)CCc1nonc1-2	-	-	-	.	-	-
O=C1NC(=O)N(c2ccc3c(c2)OCO3)C(=O)/C1=C\c1ccsc1	-	-	-	-	?	-
Cc1nn(-c2ccccc2)c(C)c1/C=N\N1CCN(c2ccc(Cl)cc2)CC1	-	-	-	?	-	13.1µM
CCOC(=O)Nc1ccc2c(c1)OCO2	-	45	-	?	-	-
COc1ccc(CNC(=O)c2c(C)nc3ccccn23)cc1	-	-	-	?	-	-
CCN(CC)C(=O)Cn1c(=O)n(CCc2ccccc2)c(=O)c2ccccc21	.	.	.	.	-	.
SMILES	Shiga inhibitor	Cycloheximide cs	NS1 function inh	Pf growth 96h	Sm TGR block	Pf growth 48h
COc1cccc(Cn2c(=O)n(-c3cccc(Cl)c3)c(=O)c3c4c(sc32)CN(C(C)=O)CC4)c1	.	.	.	.	-	.
N#CC1=C(N)Oc2c(ccc3ccccc23)C1c1cccs1 (centres undefined)	47.7	23.2	-	8.28µM	35.5µM	.
CCOC(=O)c1[nH]c(C)c(/C(O)=C2\C(=O)C(=O)N(CCN(C)C)C2c2ccc(C)o2)c1C (centres undefined)	-	-	-	-	28.2µM	-
COc1ccc(CCNC(=O)Cn2c(=O)c3sccc3n(CC(=O)Nc3cccc(C(F)(F)F)c3)c2=O)cc1OC	.	.	.	.	-	.
O=C(NCCOc1ccccc1F)C1CC(=O)N(c2ccc3c(c2)OCCO3)C1 (centres undefined)	.	.	.	-	-	-
COc1ccc(Nc2nc(C)c(-c3ccccc3)s2)cc1	82	59	-	?	-	-
COc1ccc(S(=O)(=O)NCCc2sc(C)nc2C)cc1F	.	.	.	.	-	.
O=C(NCCCc1ccccc1)c1ccccc1O	60.2	53.8	-	-	-	.
Cc1csc2nc(COC(=O)c3ccc(NC(=O)C(C)C)cc3)cc(=O)n12	.	.	.	.	-	.
O=C(Nc1cccc(Cl)c1)N1CCCCCC1	-	14.9	-	?	-	-
Cc1sc2ncnc(NCc3ccco3)c2c1C	-	-	-	9.3µM	-	-
CCCOc1cccc(C(=O)Nc2cccc(NC(=O)c3ccco3)c2)c1	-	14	-	.	-	?
C[C@H](NS(=O)(=O)c1ccccc1F)C(=O)OCC(=O)N1CCc2ccccc21	-	-	-	-	-	.
CC1CN(CC(O)COc2ccc(C(C)C)cc2)CC(C)O1 (centres undefined)	-	-	-	-	-	-
COc1cc2c(cc1Cl)/C(=C\CCN(C)C)c1ccccc1S2	-	-	-	10µM	28µM	10µM
O=C(CN1CCCCC1)Nc1ccccc1NC(=O)CN1CCCCC1	-	-	-	-	-	-
Nc1c(C(=O)Nc2ccc3c(c2)OCCO3)nnn1Cc1cccc(Br)c1	.	.	.	?	-	?
Cc1ccc2nsnc2c1NC(=S)NC(=O)c1ccco1	-	-	-	-	44.7µM	-
Cc1ccc(C2=NNC(C(O)C(O)C(O)C(C)O)S2)cc1 (centres undefined)	107	32	-	-	-	.
COc1ccccc1C(=O)Nc1ccc2c(c1)CN(Cc1cnc(C)s1)CC2	29	12	-	?	-	?
Cc1ccc(NC(=O)c2cccnc2)cc1C	.	19.1	-	?	-	-
O=C(O)c1cccc(CSc2nnc(Cc3ccccc3)o2)c1	44	-	-	.	-	-
CCn1c2ccc(C)cc2c2nnc(SCCN3CCOCC3)nc21	-	-	-	-	-	-
O=C(c1c(O)cc(O)cc1O)C1c2c(cc(O)c3c2O[C@H](c2ccc(O)cc2)[C@@H](O)C3)OC1c1ccc(O)cc1 (some centres undefined)	.	.	.	-	-	-
Cc1nn(-c2ccc(N3CCOCC3)nn2)c(C)c1CCC(=O)Nc1ccc(F)cc1	-	21.4	-	?	-	-
CN1CCc2nc3sc(C(=O)C45CC6CC(CC(C6)C4)C5)c(N)c3cc2C1	-	-	?	2.62µM	?	9.28µM
